# Results published in the supplement of paper PMC6555819.
# System: VDR:RXRa (NR concentration 270 nM, RXRa partner concentration 90 nM)
# Assay: PBM binding z-score (relative to random genomic background probes); higher = stronger binding; sequences stand for … in GC…GCGATTGACAGCGTAGAATGAAGG
# Method: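 Protein-binding microarray (Agilent 4x180K custom design, double-stranded 60-nt probes: 5' GC cap, 34-nt variable region, 24-nt constant primer region; full probe sequence given). Purified or IVT nuclear receptor:RXRα heterodimers (3:1 NR:RXRα, mostly 270:90 nM) or homodimers were incubated for 1 h in PBS with 2% milk and no ligand, then detected with Alexa488 antibodies. Fluorescence from o1-orientation probes (~5 replicates averaged) was converted to z-scores against 500 random hg19 background probes. Variable regions are seed direct-repeat (DR0–DR5) sites, all their single-nucleotide variants and half-site ablations.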
row,Sequence,PBM binding z-score
1,GCTCGGAGGACAAGGTCAGAGATTTGTCCGTAGA,1.22
2,ATCTCTATGTAACAAGTTCAGTGAAAGAGAGGAC,1.26
3,TCATATAGGTAAATGGTAGGTGAAAGTCCGATCT,1.16
4,GATAGCAGGCCATTTGGGTCACTCAATGACGGGC,1.07
5,AGTCAAAGTTCACTAGGTAACCTAAGATTCAGCT,4.04
6,TAGCCTAGGTCACTGGGCCAGTATAGTACGCATC,1.45
7,CATCCAAGGTCAGAGAGGTCAGTGAATGCCGAGT,7.55
8,CCTGCAAGGTCAATGGTCAGCTAAAGCAGCTCGC,3.76
9,TCTGCTAGGTCAGTTGCTCAGCTAACGAGCTGCC,-0.466
10,CCTACTGGGCCAGGAAAGGTCATTGATTCAGTGA,3.53
11,ATATCTAGGTAACAAGTTCAGTGAAAGAGAGGAC,2.31
12,ACTAGCAGGCCAAGTTTGGGTCACTCACACAAAG,0.806
13,ATCGCTAGGTAACAAGTTCAGTGAAAGAGAGGAC,1.42
14,GATACAAGGTCAAGGCCAGAGTACGCGTATTGAT,4.39
15,AATACAGGGTCATTGTAGGCCAGAGTACGCACAG,5.08
16,TCTCGGAGGACACGAAGGGCAGAGCTTTCCAGAG,0.0136
17,CCACACAGGTGAAAGGTAACTCAGTCTGGTACGC,1.05
18,TGTCAAAGTTCAAAGGAAACGTAAGTATCCACAC,3.86
19,ACTAGCAGGCCAAGGGTCAGTCAAGATTAGTCCG,1.12
20,GGAACAAGGGCAAGTTGATAGCAGAGTTTGATGG,0.829

row,Sequence,PBM binding z-score
1,CCTACTTGGTCAGGAGGTCACACACCGGATATGA,3.89
2,TTACCCAGGTGAGCTGAGGTCGTTGATCCAACTC,2.93
3,CCTACTGGGCAATTCAGAGGTCATTGATCATATG,3.49
4,TCTATTAGTTGATTAGGGCAACCGCAACAGCGGA,0.526
5,CGTCAAAGTTCAAGGTAGCGTAACAGAAAGCAGC,3.68
6,TCTCGGAGGACACGGAAGGTCAGAGCTCGACATC,1.97
7,TCTTGTAGATCAGCAGATTAAGAAAGCTGGCCAA,0.172
8,CCTTACGGGTCACTCCAGGTTACAGCATCGGAGT,3.95
9,ACTAGCAGGCCAAGTTTGGGTCAATCAAACAAAG,0.502
10,TCAAATAGGTAAATGCTAGGTGAAAGTCCGATCT,0.866
11,CAAACTAGGTCACCTGAAGGTCAAAGTCCGCATG,5.59
12,AGAATGAGGTTAAGATCCGGGAAACAGAATACAT,1.05
13,CCTCGGAGCACAGAAGGTCAGAGCTGTCCGCTTT,1.33
14,CCTAGCAGGCCAATTTGGGTCACTCAAGGCTTGA,0.482
15,TAGCCTAGGTCATGCGGGCCTGTATAGTGTCGGC,1.75
16,CCGACTGGGGCAATGGTTACCATACTCAGTACGA,-0.604
17,GCGAGCAGGCCATTTGGGTCACTCAATGACGGGC,0.881
18,CGAACGAGGGCATGAGTGGATAGCAAATGCCGAT,0.295
19,ATCGAAAGGTCGTGAGGTGAGTAGACAGAAAGGC,3.35
20,CTCGTAAGGTCGTGCTCAGGTGAGTATACCAAAC,2.61
